The target of experiment [1] is T1, Serine/threonine-protein kinase TBK1 (Homo sapiens) (UniProt Q9UHD2).
T1 sequence (whole entry): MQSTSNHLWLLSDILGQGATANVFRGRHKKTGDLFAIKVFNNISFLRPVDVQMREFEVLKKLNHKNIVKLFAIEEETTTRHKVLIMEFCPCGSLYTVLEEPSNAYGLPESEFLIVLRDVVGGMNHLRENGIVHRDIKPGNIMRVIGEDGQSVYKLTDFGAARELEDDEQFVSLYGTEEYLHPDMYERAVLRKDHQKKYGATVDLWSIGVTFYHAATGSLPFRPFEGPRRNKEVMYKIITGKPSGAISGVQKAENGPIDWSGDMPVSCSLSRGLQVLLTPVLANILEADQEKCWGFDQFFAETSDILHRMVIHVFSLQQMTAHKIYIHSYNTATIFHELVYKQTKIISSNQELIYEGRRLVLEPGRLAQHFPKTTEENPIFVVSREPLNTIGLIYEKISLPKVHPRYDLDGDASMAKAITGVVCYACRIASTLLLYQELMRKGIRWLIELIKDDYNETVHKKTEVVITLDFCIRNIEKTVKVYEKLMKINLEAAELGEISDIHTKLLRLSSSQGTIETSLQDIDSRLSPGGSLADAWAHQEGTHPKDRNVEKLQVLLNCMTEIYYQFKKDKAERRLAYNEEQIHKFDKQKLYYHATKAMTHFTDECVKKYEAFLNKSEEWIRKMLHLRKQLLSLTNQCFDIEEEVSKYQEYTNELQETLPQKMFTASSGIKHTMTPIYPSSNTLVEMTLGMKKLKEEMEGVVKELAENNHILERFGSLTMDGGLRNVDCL
The following applies: at 10 µM.

The target in experiment [2] is T2, TGF-beta receptor type-1 (Homo sapiens) (UniProt P36897).
T2 sequence (whole entry): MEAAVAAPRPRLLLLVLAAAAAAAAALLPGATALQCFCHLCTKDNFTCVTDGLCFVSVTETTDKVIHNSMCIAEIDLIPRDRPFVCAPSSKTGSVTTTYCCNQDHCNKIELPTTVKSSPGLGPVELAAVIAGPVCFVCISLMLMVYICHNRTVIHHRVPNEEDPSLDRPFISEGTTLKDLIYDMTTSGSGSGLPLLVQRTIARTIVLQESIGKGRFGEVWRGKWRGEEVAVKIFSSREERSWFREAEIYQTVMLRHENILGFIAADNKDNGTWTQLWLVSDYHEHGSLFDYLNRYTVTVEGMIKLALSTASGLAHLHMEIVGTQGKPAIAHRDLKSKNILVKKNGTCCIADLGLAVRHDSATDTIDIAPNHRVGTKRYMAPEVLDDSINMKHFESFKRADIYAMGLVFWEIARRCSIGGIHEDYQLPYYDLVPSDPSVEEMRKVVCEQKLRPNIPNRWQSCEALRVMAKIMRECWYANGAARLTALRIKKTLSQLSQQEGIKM
To be noted: at 1 µM.

The target in experiment [3] is T2, TGF-beta receptor type-1 (Homo sapiens). To be noted: at 10 µM.
For experiment [4], the target named is Insulin-like growth factor 1 receptor (Homo sapiens) (UniProt P08069). The following applies: at 1 µM.
Chain of Insulin-like growth factor 1 receptor (Homo sapiens) (P08069 31-736 limits assumed): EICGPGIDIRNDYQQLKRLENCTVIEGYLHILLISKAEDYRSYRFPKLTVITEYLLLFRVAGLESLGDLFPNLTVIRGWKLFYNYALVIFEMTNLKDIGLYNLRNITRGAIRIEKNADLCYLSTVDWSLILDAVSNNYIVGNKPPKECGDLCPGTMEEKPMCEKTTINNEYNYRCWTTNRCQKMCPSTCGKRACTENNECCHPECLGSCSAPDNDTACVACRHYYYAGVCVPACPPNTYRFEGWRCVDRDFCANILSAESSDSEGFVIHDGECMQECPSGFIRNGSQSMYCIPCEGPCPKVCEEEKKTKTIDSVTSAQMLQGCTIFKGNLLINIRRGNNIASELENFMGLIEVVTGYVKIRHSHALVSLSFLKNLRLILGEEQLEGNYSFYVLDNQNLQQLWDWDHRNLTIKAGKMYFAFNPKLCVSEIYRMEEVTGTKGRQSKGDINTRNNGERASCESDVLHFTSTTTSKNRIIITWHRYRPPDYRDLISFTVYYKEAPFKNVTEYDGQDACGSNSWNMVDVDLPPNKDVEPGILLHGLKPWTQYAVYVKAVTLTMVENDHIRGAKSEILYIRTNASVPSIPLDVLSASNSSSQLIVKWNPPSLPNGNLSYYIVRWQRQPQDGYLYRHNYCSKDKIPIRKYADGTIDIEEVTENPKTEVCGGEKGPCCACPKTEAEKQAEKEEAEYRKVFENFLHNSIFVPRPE
Chain of Insulin-like growth factor 1 receptor (Homo sapiens) (P08069 741-1367 limits assumed): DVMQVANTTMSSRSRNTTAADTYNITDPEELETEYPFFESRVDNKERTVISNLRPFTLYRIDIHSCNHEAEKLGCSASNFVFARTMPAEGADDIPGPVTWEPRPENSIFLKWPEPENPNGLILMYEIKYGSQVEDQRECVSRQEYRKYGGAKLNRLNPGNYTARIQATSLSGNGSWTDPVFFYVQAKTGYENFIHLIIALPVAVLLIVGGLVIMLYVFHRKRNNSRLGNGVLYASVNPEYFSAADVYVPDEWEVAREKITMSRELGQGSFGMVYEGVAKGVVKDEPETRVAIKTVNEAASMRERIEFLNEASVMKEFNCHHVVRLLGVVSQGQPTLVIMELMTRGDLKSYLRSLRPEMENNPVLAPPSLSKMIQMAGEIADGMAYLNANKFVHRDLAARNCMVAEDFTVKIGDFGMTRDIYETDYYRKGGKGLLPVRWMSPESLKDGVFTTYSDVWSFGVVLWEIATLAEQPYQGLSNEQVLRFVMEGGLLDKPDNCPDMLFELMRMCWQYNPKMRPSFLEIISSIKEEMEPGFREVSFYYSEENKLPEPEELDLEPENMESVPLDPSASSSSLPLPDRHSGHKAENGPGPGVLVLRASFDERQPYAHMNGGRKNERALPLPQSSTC
For experiment [5] the target is unchanged. To be noted: at 10 µM.
In experiment [6] the target is T3, Inhibitor of nuclear factor kappa-B kinase subunit alpha (Homo sapiens) (UniProt O15111).
T3 sequence (whole entry): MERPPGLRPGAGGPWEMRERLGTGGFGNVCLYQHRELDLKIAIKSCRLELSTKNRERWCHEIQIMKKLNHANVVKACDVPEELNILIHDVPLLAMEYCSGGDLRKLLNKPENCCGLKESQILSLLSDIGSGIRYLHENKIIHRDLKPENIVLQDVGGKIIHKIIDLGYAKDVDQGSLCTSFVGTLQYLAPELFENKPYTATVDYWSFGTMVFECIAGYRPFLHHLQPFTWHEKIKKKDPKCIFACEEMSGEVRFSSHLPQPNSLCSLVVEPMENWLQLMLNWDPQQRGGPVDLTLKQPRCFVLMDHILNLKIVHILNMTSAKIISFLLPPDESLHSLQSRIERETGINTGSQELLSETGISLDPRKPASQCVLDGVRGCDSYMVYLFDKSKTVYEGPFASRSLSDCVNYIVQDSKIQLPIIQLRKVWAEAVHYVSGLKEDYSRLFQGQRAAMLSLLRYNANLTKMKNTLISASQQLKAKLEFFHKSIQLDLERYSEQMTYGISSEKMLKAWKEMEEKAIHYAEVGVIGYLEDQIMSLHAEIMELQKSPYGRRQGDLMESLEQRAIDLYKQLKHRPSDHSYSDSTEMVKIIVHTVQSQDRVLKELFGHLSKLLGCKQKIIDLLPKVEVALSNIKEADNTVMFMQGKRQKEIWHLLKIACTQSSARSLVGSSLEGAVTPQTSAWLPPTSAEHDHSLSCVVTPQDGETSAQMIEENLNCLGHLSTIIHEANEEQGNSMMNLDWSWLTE
The following applies: at 1 µM.

The target in experiment [7] is T3, Inhibitor of nuclear factor kappa-B kinase subunit alpha (Homo sapiens). To be noted: at 10 µM.
The target of experiment [8] is T4, Inhibitor of nuclear factor kappa-B kinase subunit beta (Homo sapiens) (UniProt O14920).
T4 sequence (whole entry): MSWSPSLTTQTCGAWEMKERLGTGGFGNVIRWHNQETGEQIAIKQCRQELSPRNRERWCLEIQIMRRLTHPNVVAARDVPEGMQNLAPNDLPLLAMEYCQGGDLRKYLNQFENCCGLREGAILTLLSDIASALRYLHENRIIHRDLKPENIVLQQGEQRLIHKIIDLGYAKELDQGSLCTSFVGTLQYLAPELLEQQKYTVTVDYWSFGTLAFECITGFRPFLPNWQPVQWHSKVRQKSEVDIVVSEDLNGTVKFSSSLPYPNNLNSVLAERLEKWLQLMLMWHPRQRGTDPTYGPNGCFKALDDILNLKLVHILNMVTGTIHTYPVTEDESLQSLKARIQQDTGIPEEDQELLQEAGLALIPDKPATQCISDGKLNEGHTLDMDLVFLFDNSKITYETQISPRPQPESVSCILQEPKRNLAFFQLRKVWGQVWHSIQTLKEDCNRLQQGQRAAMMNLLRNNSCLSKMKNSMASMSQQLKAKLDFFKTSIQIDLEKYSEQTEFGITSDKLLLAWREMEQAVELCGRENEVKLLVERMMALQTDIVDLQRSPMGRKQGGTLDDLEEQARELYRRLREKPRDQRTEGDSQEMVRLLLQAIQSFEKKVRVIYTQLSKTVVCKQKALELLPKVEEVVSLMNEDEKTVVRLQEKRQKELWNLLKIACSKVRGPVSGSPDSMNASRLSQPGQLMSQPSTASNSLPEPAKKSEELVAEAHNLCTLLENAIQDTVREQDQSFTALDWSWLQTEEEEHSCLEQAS
The following applies: at 1 µM.

For experiment [9], the target named is T4, Inhibitor of nuclear factor kappa-B kinase subunit beta (Homo sapiens). To be noted: at 10 µM.
The target in experiment [10] is Insulin receptor (Homo sapiens) (UniProt P06213). The following applies: at 1 µM.
Chain of Insulin receptor (Homo sapiens) (P06213 28-758 limits assumed): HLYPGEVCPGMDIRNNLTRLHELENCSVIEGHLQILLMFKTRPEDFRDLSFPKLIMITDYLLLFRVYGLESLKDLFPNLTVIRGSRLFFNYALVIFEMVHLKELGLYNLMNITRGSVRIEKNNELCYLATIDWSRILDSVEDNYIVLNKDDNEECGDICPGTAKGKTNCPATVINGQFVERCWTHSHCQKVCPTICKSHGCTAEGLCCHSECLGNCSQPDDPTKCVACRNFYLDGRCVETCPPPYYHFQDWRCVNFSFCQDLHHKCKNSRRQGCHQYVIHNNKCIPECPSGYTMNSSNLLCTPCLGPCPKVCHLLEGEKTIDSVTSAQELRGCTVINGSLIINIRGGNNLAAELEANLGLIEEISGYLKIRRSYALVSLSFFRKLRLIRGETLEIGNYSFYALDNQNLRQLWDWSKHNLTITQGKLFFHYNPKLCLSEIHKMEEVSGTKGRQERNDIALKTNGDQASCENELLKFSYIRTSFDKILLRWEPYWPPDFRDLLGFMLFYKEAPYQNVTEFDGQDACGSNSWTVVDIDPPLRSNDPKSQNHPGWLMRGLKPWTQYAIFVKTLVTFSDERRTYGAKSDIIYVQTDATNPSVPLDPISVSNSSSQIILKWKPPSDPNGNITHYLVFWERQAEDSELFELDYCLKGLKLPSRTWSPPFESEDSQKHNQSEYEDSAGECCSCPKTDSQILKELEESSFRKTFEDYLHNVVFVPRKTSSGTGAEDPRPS
Chain of Insulin receptor (Homo sapiens) (P06213 763-1382 limits assumed): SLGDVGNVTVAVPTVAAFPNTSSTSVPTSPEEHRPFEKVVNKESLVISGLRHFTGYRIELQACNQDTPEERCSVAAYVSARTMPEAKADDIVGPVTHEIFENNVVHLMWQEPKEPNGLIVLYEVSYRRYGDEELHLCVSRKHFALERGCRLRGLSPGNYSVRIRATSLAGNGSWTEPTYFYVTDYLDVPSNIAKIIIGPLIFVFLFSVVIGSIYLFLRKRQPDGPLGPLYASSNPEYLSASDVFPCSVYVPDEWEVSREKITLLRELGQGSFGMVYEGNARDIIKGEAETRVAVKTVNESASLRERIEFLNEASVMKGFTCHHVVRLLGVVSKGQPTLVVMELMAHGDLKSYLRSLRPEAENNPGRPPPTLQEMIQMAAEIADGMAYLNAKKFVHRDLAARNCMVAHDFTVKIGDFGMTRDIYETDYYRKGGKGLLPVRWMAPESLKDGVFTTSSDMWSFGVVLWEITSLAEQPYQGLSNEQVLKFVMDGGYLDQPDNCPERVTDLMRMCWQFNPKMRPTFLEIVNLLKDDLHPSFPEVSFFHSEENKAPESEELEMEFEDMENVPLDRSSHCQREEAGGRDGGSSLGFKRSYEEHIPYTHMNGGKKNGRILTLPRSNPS

For `Nc1ccc2ncnc(NCCc3ccc(Oc4ccccc4)cc3)c2c1`, the residual activity (as a rule, the signal under treatment as a percentage of the control signal) stood at 62% in [1]; 117% in [2]; 112% in experiment [3]; 116% in experiment [4]; 119% in experiment [5]; 107% in experiment [6]. Besides, the residual activity worked out at 101% in experiment [7], 115% in experiment [8], 110% in experiment [9] and 139% in experiment [10].

The values are drawn from ChEMBL document CHEMBL2218924, “A broad activity screen in support of a chemogenomic map for kinase signalling research and drug discovery” (Biochem J, 2013).
